Reference: PubChem BioAssay (EPA / NIEHS)
Inconclusive results are not listed. Calls of active or inactive are those of the source. Rule for the calls, unless noted: active = hit-call score of the fitted dose curve at least 0.9, where 1 is the maximum; inconclusive = response in the unintended direction; inactive = score below 0.9.

Key:
[1] = Tanguay_ZF_120hpf_JAW_legacy: (Legacy) Oregon State University Tanguay Lab 120 Hour Post-fertilization zebrafish Assay for Jaw Malformation (AID 2283638);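 for AC50: active means more embryos with jaw malformation than DMSO controls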
In short: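 Binary jaw-malformation call at 120 hpf by brightfield microscopy. Embryos (Tropical 5D strain, chorion removed at 4 hpf) were dosed statically at 6 hpf, one per well, at 28C with 0.64% DMSO. Embryos that died were not scored.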

[2] = Tanguay_ZF_120hpf_OTIC_legacy: (Legacy) Oregon State University Tanguay Lab 120 Hour Post-fertilization zebrafish Assay for Otic Vesicle Malformation (AID 2283639)
In short: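 Wild-type zebrafish larvae, whole-embryo exposure from early stage to 120 hpf at 28C. Binary brightfield scoring of otic vesicle morphology, fitted in the positive direction against the DMSO baseline.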

[3] = Tanguay_ZF_120hpf_PE_legacy: (Legacy) Oregon State University Tanguay Lab 120 Hour Post-fertilization zebrafish Assay for Pericardial Edema (AID 2283640);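 for AC50: potency for increased incidence of pericardial edema versus DMSO baseline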
In short: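 Scoring was binary, by brightfield microscopy at 120 hpf, and skipped where mortality occurred. Wild-type embryos were kept under sealed, foil-covered static exposure at 28C in 0.64% (vol/vol) DMSO.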

[4] = Tanguay_ZF_120hpf_BRAI_legacy: (Legacy) Oregon State University Tanguay Lab 120 Hour Post-fertilization zebrafish Assay for Brain Malformation (AID 2283641)
In short: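 Binary brightfield scoring of brain malformation at 120 hpf in Tropical 5D larvae held under static exposure at 28C (0.64% v/v DMSO), non-mortality endpoints skipped if dead. Positive control: 5uM trimethyltin chloride; fit versus DMSO.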

[5] = Tanguay_ZF_120hpf_SOMI_legacy: (Legacy) Oregon State University Tanguay Lab 120 Hour Post-fertilization zebrafish Assay for Somite Malformation (AID 2283647)
In short: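 Binary somite-defect scoring at 120 hpf, omitted for embryos that died, in wild-type (Tropical 5D) zebrafish with chorion removed by pronase at 4 hpf; static exposure began 6 hpf, single embryos per well, 28C, 0.64% DMSO; fitted positive versus DMSO.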

[6] = Tanguay_ZF_120hpf_PFIN_legacy: (Legacy) Oregon State University Tanguay Lab 120 Hour Post-fertilization zebrafish Assay for Pectoral Fin Malformation (AID 2283648);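 note: each larva judged yes or no for fin defect by brightfield with dead larvae skipped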
In short: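 Pectoral fin malformation was recorded as a binary endpoint at 120 hpf in wild-type Tropical 5D larvae, which had been dechorionated and exposed statically from 6 hpf at 28C in 0.64% DMSO. Dead embryos were excluded.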

[7] = Tanguay_ZF_120hpf_CFIN_legacy: (Legacy) Oregon State University Tanguay Lab 120 Hour Post-fertilization zebrafish Assay for Caudal Fin Malformation (AID 2283649)
In short: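 Binary brightfield scoring of caudal fin defects at 120 hpf after static, light-shielded exposure at 28C from 6 hpf. Tropical 5D embryos, chorion removed with pronase at 4 hpf, final DMSO 0.64%.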

[8] = Tanguay_ZF_120hpf_PIG_legacy: (Legacy) Oregon State University Tanguay Lab 120 Hour Post-fertilization zebrafish Assay for Pigmentation Malformation (AID 2283650)
In short: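 Pigment malformation recorded as a binary call at 120 hpf in zebrafish (Tropical 5D) exposed singly from 6 hpf after pronase dechorionation. Static, sealed, 28C exposure, 0.64% DMSO; mortality excludes scoring; positive-direction fit against DMSO.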

[9] = Tanguay_ZF_120hpf_CIRC_legacy: (Legacy) Oregon State University Tanguay Lab 120 Hour Post-fertilization zebrafish Assay for Circulatory Malformation (AID 2283651)
In short: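 Binary circulatory-malformation call at 120 hpf via brightfield imaging, relative to DMSO controls. Embryos (5D strain, chorion removed) received static, light-shielded exposure at 28C.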

[10] = read-out: kallikrein-3 (KLK3), KLK3 (gene 354); experiment: LTEA_HepaRG_KLK3: Life Technologies and Expression Analysis (LTEA) Assay for kallikrein-3 (KLK3) using HepaRG (AID 2283652; active = hit-call score of the fitted dose curve at least 0.9, where 1 is the maximum; inactive = score below 0.9); details: mRNA level, 48 h; actives raise or lower the signal
Method: LTEA_HepaRG is a cell based, multiplexed-readout assay that uses HepaRG, a human liver cell line, with measurements taken at 48 hours after chemical dosing on a 96-well plate.LTEA_HepaRG_KLK3 is one of 102 assay component(s) measured in the LTEA HepaRG cell culture assay. It is a marker of Cellular remodeling.Data from the assay component LTEA_HepaRG_KLK3 was analyzed into 1 endpoint. This assay endpoint, LTEA_HepaRG_KLK3, was analyzed with bidirectional fitting relative to DMSO as the negative control and baseline of activity. Using a type of inducible reporter, measures of mRNA induction for gain or loss-of-signal activity can be used to understand regulation of transcription factor activity. To generalize the intended target to other relatable targets, this assay endpoint is annotated to the protease intended target family, where the subfamily is Cellular remodeling.
A total of 1060 chemcials from the ToxCast library were tested in eight-point concentration-response experiments. Cell culture and cytotoxicity assays were conducted at Thermo Fisher Scientific's Custom Services facility (Madison, WI). A single lot of human HepaRG cells (Thermo Fisher Scientific, Frederick, MD) was used for the cell culture experiments. 96-well format collagen type I coated plates of human HepaRG cells were prepared using established methods. Briefly, cryopreserved HepaRG cells were thawed, plated at a density of approximately 100,000 cells/well in HepaRG Thaw, Plate, and General Purpose media (HPRG770, Thermo Fisher Scientific), and incubated for 48 hours. 0.5% DMSO was selected as vehicle control to balance the requisite need of DMSO in HepaRG cultures to maintain differentiation (for example, baseline metabolism, proportions of hepatocytes vs. cholangiocytes), while enabling further hepatic receptor pathway activation (for example, PXR and CAR) in response to chemical exposure. 48 hours after plating, the culture medium was replaced with HepaRG Serum-Free Incudtion Media. Cells were exposed to each test chemical in duplicate and maintained in CO2 incubators for another 48 hours. Chemical plates were thawed to room temperature and 200x concentrations of treatment groups were prepared. 8-point conentration-reponse curves were made with the highest exposure at 100 uM, followed by half-log dilutions, all in 0.5% DMSO. Each test plate contained variouse controls, induction positive controls (1mM phenobarbital), cytotoxicity positive controls ([…] aflatoxin B1), vehicle controls (0.5% DMSO), and total lysis controls (0.5% DMSO). […] Fluidigm's 96.96 Dynamic ArrayTM (Fluidigm, Amsterdam, the Netherlands) technology was used for gene expression analyses by quantitative reverse transcription polymerase chain reaction (qRT-PCR, performed by Quintiles/Expression Analysis, Durham, NC)89. […]

Measured: AC50

Cc1c(C)c2c(c(C)c1O)CCC(C)(COc1ccc(CC3SC(=O)NC3=O)cc1)O2 (stereo not given)
not listed: [10]
inactive: all other assays above

O=C1NC(=O)C(c2ccccc2)(c2ccccc2)N1
not listed: [4] | [10]
inactive: all other assays above

CC(C)c1cccc(C(C)C)c1NC(=O)NS(=O)(=O)c1cc(C(C)(C)O)co1
not listed: [4] | [5] | [10]
inactive: all other assays above

CN(C)CCCN(C)CCCN(C)C
not listed: [10]
inactive: all other assays above

COC(=O)CCC(=O)OC
not listed: [4] | [5] | [10]
inactive: all other assays above

COC(=O)CCCC(=O)OC
inactive: [1] | [2] | [3] | [5] | [6] | [7]

CN(C)CCCN1c2ccccc2Sc2ccc(Cl)cc21
not listed: [5]
inactive: all other assays above

C=CCc1ccc(OC)c(OC)c1
not listed: [4] | [7] | [10]
inactive: all other assays above

S=c1[nH]c2ccccc2s1
active: [1] 10.7 µM | [2] 11.2 µM | [3] 37.6 µM | [6] 10.4 µM | [7] 31.9 µM | [8] 39.6 µM

Cc1ccc(C(C)(C)C)c(O)c1
not listed: [4] | [10]
inactive: all other assays above

NC=O
inactive: [1] | [2] | [4] | [6] | [7] | [8]

COc1ccc(OC(F)(F)F)cc1CN[C@H]1CCCN[C@H]1c1ccccc1
not listed: [3] | [5] | [10]
inactive: all other assays above

NC1CCCCC1
inactive: [1] | [2] | [3] | [7] | [8] | [9]

NC(=Nc1ccccc1)Nc1ccccc1
not listed: [3] | [10]
inactive: all other assays above

CS(=O)(=O)c1ccc([C@@H](C[C@H]2CCC(=O)C2)C(=O)Nc2cnccn2)cc1Cl
not listed: [3] | [4] | [10]
inactive: all other assays above

CCN(CC)CCOc1ccc(C(=C(Cl)c2ccccc2)c2ccccc2)cc1
inactive: [1] | [2] | [4] | [7] | [9]

CC(C)COC(=O)CCCCC(=O)OCC(C)C
inactive: [1] | [2] | [5] | [7] | [8]

COC(=O)[C@H]1[C@H]2C[C@@H]3c4[nH]c5cc(OC)ccc5c4CCN3C[C@H]2C[C@@H](OC(=O)c2cc(OC)c(OC)c(OC)c2)[C@@H]1OC
inactive: [1] | [2] | [4] | [6] | [7] | [9]

O=C(Oc1ccccc1)c1cccc(C(=O)Oc2ccccc2)c1
not listed: [3] | [4] | [10]
inactive: all other assays above

C/C=C/c1ccc(OC)cc1
not listed: [3] | [9] | [10]
inactive: all other assays above
